Assay results: PubChem BioAssay (NCI)
About 83,000 compounds went through this panel and 20% of them were active in at least one assay; those are over-represented in the sample as a whole.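 Interpretation: 100, growth as untreated; towards 0, rising growth inhibition; 0, no net growth; 0 to -100, cell death. Compounds scoring below 10 were considered active.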 Values without a mark were called inactive. Calls of active or inactive are those of the source.

Each compound was assayed on HL-60(TB) leukemia (assay: NCI-60 one-dose screen, 48 h (100 = growth as untreated, 0 = no growth, -100 = all killed)). Settings: 10 µM unless noted.
`Cc1nc(-c2ccccc2)cc2c(O)c(C(=O)NN)[nH]c(=O)c12` showed a growth of 126%.
For `COc1cc(C2CC(c3ccc(Nc4nc(Nc5ccc(F)cc5)nc(Nc5ccc(Cl)cc5)n4)cc3)=NN2C(C)=O)cc(OC)c1OC` (stereo not given), the growth was 35.2%.
With `O=C(Nc1ncc(Cc2cccc(C(F)(F)F)c2)s1)c1ccc2c(c1)OCCO2` the growth was -46.6% (active).
`Nc1nccc(Nc2ccccc2)n1` showed a growth of 105%.
`COc1ccc(OC)c(C(=O)Nc2cccc(-c3cc(=O)c4ccccc4o3)c2)c1` was tested, and the growth was 89.4%.
In the case of `Clc1cccc(Nc2ncnc3ccc(-c4cnc5[nH]ccc5c4)cc23)c1`, the growth is reported as 105%.
In the case of `NS(=O)(=O)Oc1cccc(-c2nc3sccn3c2-c2ccccc2)c1`, the growth is reported as 0.181% (active).
Work on `O=C1Nc2ccc(Cl)cc2/C1=C/c1cccs1` yielded a growth of 98%.
`COC(=O)c1ccc(CSc2nnc(-c3ccncc3)o2)cc1` was tested, and the growth was 95.5%.
`CC(=O)Nc1c(Cl)cc2c(c1Cl)Cc1cc([N+](=O)[O-])ccc1-2` gave a growth of 96.3%.
In the case of `CC(=O)N1CCN(CCNC(=O)n2cc(-c3ccncc3)c(-c3ccc(O)c(Cl)c3)n2)CC1`, the growth is reported as 106%.
`c1ccc2c(c1)CN(CCCN1CCOCC1)C2` was tested, and the growth was 105%.
`COc1ccc(CCNc2nc3c(c(=O)n(Cc4ccc(Br)cc4)c(=O)n3C)n2C)cc1OC` gave a growth of 28.6%.
Compound `COC(=O)C1(C)COP(=O)(Nc2ccc(OC)cc2)OC1` (stereo not given) has a growth of 94.7%.
For `CCCN1CCN(c2ccc3nc(-c4ccc5nc(-c6ccc(OCC)c(OCC)c6)[nH]c5c4)[nH]c3c2)CC1`, the growth was -23.1% (active).
